The source of these data is the supplement of paper PMC9477273.

The structures appear in SMILES notation.

The test has as its system DRIVER-selected RNA biosensor (aptazyme) pool. The test can be described thus: maximum fold change of ribozyme cleavage across biosensor pool versus no-compound control; higher = stronger biosensor response (ligand inhibits cleavage). As to conditions: 10 µM. The protocol:
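CleaveSeq: a pool of resynthesized hammerhead-ribozyme RNA biosensors (sTRSV scaffold with randomized loops, 1,730 sequences) was T7-transcribed at 37 °C for 15-30 min with a single compound at 10 µM. Cleaved and uncleaved products were counted by NGS, and fold change of cleavage was computed against the DMSO-only condition. The value is the maximum fold change of cleavage over all biosensors in the pool. About 255 compounds were tested individually.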
The molecule `COc1ccc(cc1C1=N/C(=CNc2ccccn2)/C(=O)O1)Cl` returned a maximum fold change of 6.85.
Take `COc1ccc(C2=NN(CCC(=O)N3CCCCC3)C(=O)CC2)cc1`: the maximum fold change came to 4.11.
`Cc1ccc(CNc2nc3ccc(C)cc3n3cnnc23)cc1` had a maximum fold change of 2.77.
Molecule `CC1(C)CC(=O)C(=Cc2c[nH]c3ccccc23)C(=O)C1` came in with a maximum fold change of 2.44.
The same measure for `CC1CCN(c2ncnc3sc4c(c23)CCC(C)C4)CC1` (stereo not given): 3.18; for `O=C1C2CC=C(Cl)CC2C(=O)N1CCO` (stereo not given): 3.4.
The same measure for `CC(C)NC(=O)C1(c2ccccc2)CCCC1`: 2.11; for `O=C1N=c2sc(nn2C(=N)/C/1=Cc1cccn1Cc1ccccc1F)N1CCCC1`: 4.06; for `Cc1c(C(=O)N2CCN(C)CC2)sc2ncnc(N3CCN(c4ccccn4)CC3)c12`: 2.67.
Molecule `C=CC[n+]1c(/C=C2\C=CC=CN2C)sc2ccccc21` came in with a maximum fold change of 13.8.
The molecule `COc1ccc(C=C2C(=O)c3ccccc3C2=O)c(C)c1` returned a maximum fold change of 2.53.
`CC(C)COc1ccc(-c2nn(-c3ccccc3)cc2CO)cc1`: the maximum fold change was 3.19.
`COc1ccc(cc1)/C=CC(=O)NCC(=O)O` gave a maximum fold change of 3.29.
`C=CCNC(=O)c1c(C)c(C(=O)OCC)n(C)c1C` displayed a maximum fold change of 2.81.
On to `O=C(NC1CCN(Cc2ccccc2)CC1)c1cc2c(=O)oc3ccccc3c2s1`, for which the maximum fold change was determined as 7.21.
Consider `O=C1NC2(CCCCC2)N(C(=O)c2ccc(Cl)cc2)C2=C1CCCC2`, for which the maximum fold change worked out at 2.89.
With `CCOC(=O)C1=C(C)NC(=S)NC1c1ccc(O)c(OC)c1` (stereo not given), the maximum fold change came out at 3.37.
Regarding `CCOC(=O)c1cnc2c(OC)cccc2c1NCCCN(CC)CC`, the maximum fold change is 6.68.
The molecule `CCc1ccc2oc(C(=O)N(Cc3ccccc3F)C3CCS(=O)(=O)C3)c(C)c2c1` (stereo not given) displayed a maximum fold change of 4.9.
The same measure for `Cc1ccc2nc(/C(C#N)=C\c3ccc[nH]3)[nH]c2c1`: 4.98; for `O=C(NCCCc1ccccc1)C1CCN(c2nnc(N3CCCC3=O)s2)CC1`: 3.05.
The same measure for `COCCN1C(=O)c2[nH]nc(-c3ccccc3O)c2C1c1ccccc1` (stereo not given): 3.01; for `CC(C)c1ccc(C2c3c(-c4ccccc4O)n[nH]c3C(=O)N2CCCO)cc1` (stereo not given): 2.85.
`COc1ccc(CCn2c(SCC(=O)Nc3cc(C)n[nH]3)nc3ncccc3c2=O)cc1OC` had a maximum fold change of 11.2.
The result for `CC(=O)c1c(C)[nH]c2ccccc2c1=O` reads 2.03; that for `Cc1cc(C2C(=O)c3ccccc3C2=O)nc2ccccc12`, 11.3; that for `Cc1c(C(=O)Nc2ccncc2)sc2nc(-c3ccccc3)cn12`, 3.12.
The result for `N=C1/C(=C\c2ccc(Br)cc2)C(=O)N=C2SC(N3CCOCC3)=NN12` reads 2.79.
The result for `c1cncc(-c2nc3cc(Oc4ccc5[nH]c(-c6cccnc6)nc5c4)ccc3[nH]2)c1` reads 12.5.
In turn, `CS(=O)(=O)c1ccc2nc(NC(=O)c3cc4ccccc4o3)sc2c1` yielded a maximum fold change of 7.28.
`N=C1NC(=O)/C(=C/c2cc(Br)ccc2OCc2ccccc2)S1` displayed a maximum fold change of 4.89.
`Cc1ccc2[nH]c(=O)c3cc(C(=O)NCCCN(C)Cc4ccccc4)sc3c2c1` had a maximum fold change of 7.38.
On to `Cn1c(=O)c2c(-c3ccc(Cl)cc3)n(C3CCCCC3)cc2n(C)c1=O`, for which the maximum fold change is 2.62.
With `O=C(Cn1ncn2nc(-c3cccs3)cc2c1=O)N1CCN(c2ccccn2)CC1`, the maximum fold change worked out at 3.03.
Molecule `COc1ccc(-c2cc(-c3nc4c5c(ncn4n3)CCC5)n[nH]2)cc1` gave a maximum fold change of 1.38.
The molecule `CC(=O)N1C(=N)S/C(=C/c2cc3ccc(C)cc3nc2O)C1=O` registered a maximum fold change of 7.51.
In the case of `C=C(C)Cn1c(NCCCN2CCOCC2)nc2c1c(=O)[nH]c(=O)n2C`, the maximum fold change is 2.3.
As to `CCOC(=O)c1cnc2c(OC)cccc2c1NCC1COc2ccccc2O1` (stereo not given), the maximum fold change was found to be 7.13.
With `O=C(CSc1nnc(-c2ccc(Cl)s2)o1)N1CCOCC1`, the maximum fold change was 3.21.
`Cc1ccc2c(CNC3CCC(C)CC3)c(C(=O)O)n(Cc3ccccc3F)c2c1` (stereo not given) registered a maximum fold change of 2.5.
